# PubChem BioAssay
# Target: Concanavalin-A (Canavalia ensiformis) (UniProt P02866)
# Assay: ConA small-molecule binders, primary screen, artefact control for SMM control protein annotation, biochemical, small-molecule microarray, Alexa647 label, 635 nm (AID 1127);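 also: z combines 667 nm emission intensity with signal-to-noise across three replicate slides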
# Conditions: ConA-A647 binding fluorescence, higher = more signal
# Chain of Concanavalin-A (Canavalia ensiformis) (P02866 whole entry, looked up): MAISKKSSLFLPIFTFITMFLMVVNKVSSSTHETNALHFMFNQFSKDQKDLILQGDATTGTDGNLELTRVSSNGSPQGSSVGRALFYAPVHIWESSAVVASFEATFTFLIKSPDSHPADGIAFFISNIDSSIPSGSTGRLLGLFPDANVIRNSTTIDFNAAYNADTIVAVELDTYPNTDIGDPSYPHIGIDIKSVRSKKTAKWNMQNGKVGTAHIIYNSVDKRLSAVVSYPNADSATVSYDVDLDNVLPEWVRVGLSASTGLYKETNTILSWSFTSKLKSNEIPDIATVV
row,SMILES,composite z-score
1,CO[C@@H]1COC(=O)CC=C[C@@H](C)[C@@H]2C=C[C@@H](O)[C@@H](COC(=O)CC=C[C@H]1C)O2,-0.363
2,CCOC(=O)[C@H](Cc1ccccc1)NC(=O)CCC1CC(OC(=O)NCCc2ccc(F)cc2)CC2(CCCC(COC(=O)NCC(c3ccccc3)c3ccccc3)O2)O1 (stereo partly drawn),0.992
3,C[C@H]1CC[C@@H](C(=O)O)N[C@@H]1c1ccc(C#CCN(C)C)cc1,0.574
4,O=C1NC(=O)C2C1C=CC(C(O)Cc1ccccc1)N2Nc1ccccn1 (stereo not drawn),0.77
5,CCOC(=O)CCN1C(=O)[C@H]2[C@H]3[C@H](O)[C@H](O)CC(=NOC[C@@H](O)COCc4ccco4)[C@@H]3CC[C@H]2C1=O,0.318
6,CC(C)(C)N1C(=O)[C@H]2[C@H]3[C@H](O)[C@H](O)CC(=NOCc4ccccc4)[C@@H]3CC[C@H]2C1=O,0.694
7,COC(=O)[C@@]1(Cc2ccccc2)[C@H]2c3cc(C(=O)N4CCCC4)n(Cc4ccccn4)c3C[C@H]2CN1C(=O)c1ccccc1,1.04
8,C[C@@H](c1ccccc1)N1C(=O)[C@H]2[C@H]3[C@H](O)[C@H](O)CC(=NOC[C@@H](O)COCc4ccco4)[C@@H]3CC[C@H]2C1=O,-1.07
9,COc1ccc(O[C@H]2C=C[C@@H](c3ccccc3)O[C@@H]2COC(=O)CCC(C)=NOCC[C@@H]2C=C[C@H](OC(C)=O)[C@@H](COC(C)=O)O2)cc1,-0.997
10,O=C1[C@H]2[C@H]3[C@H](O)[C@H](O)CC(=NOC[C@@H](O)COCc4ccco4)[C@H]3CC[C@H]2C(=O)N1c1cccc(Oc2ccccc2)c1,-0.785
11,COC(=O)CC=C[C@@H](C)[C@@H](C=NO[C@@H](C)c1cc(-c2c(C)cc(C)cc2C)no1)OC,-0.627
12,COc1ccc(COC(=O)NN=C2C[C@@H](O)[C@@H](O)[C@@H]3[C@@H]4C(=O)N(Cc5ccc6c(c5)OCO6)C(=O)[C@@H]4CC[C@@H]23)cc1,-1.3
13,C[C@@H]1CCC2C(=O)N(Cc3ccccc3)C[C@@H](O)CN2[C@H]1c1ccc(Br)cc1 (stereo partly drawn),0.646
